Reference: PubChem BioAssay AID1159580 (chemical genetic matrix, 2015)
Where “and” joins values, the source holds several entries; their conditions need not be identical. Identical values can stand only once. Screen size: about 5,500 compounds; about 2,000 (36%) were called active. Another 18% or so got no clear call; they are omitted. Rule as the data show it: active = normalized growth mostly below about 0.91 (no sharp cut-off); inconclusive = no clear call, values can overlap the other calls; inactive = mostly above about 0.92. The list shows a part of the results.

Test: chemical genetic growth profiling, strain panel (AID 1159580);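 also: tested at 20 µM; growth read once vehicle control cultures reached saturation at 30 °C; 1 = growth at the plate median or of vehicle wells; lower values mean less growth of the strain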
Settings: S. cerevisiae deletion strains, growth OD

Measured: normalized growth

O=C1OCCN1/N=C\c1ccc([N+](=O)[O-])o1
active: locus YAL026C, strain drs2, stronger effect = lower value 0.889 | locus YDR162C, strain NBP2, stronger effect = lower value 0.771 | locus YDR392W, strain spt3, stronger effect = lower value 0.72 | locus YDR502C, strain sam2, stronger effect = lower value 0.92 | locus YER155C, strain BEM2 (second series), stronger effect = lower value 0.788 | locus YGL086W, strain mad1, stronger effect = lower value 0.923 | locus YJR043C, strain POL32, stronger effect = lower value 0.762
inactive: locus YAL013W, strain DEP1, stronger effect = lower value 0.986 | locus YAL021C, strain ccr4, stronger effect = lower value 0.961 | locus YAL030W, strain snc1, stronger effect = lower value 0.999 | locus YBL061C, strain skt5, stronger effect = lower value 1 | locus YBR009C, strain hhf1, stronger effect = lower value 0.97 | locus YBR021W, strain FUR4, stronger effect = lower value 1.03 | locus YBR023C, strain chs3, stronger effect = lower value 1 | locus YBR171W, strain sec66, stronger effect = lower value 0.987 | locus YBR229C, strain ROT2, stronger effect = lower value 0.999 | locus YBR231C, strain swc5, stronger effect = lower value 0.929 | locus YBR279W, strain paf1, stronger effect = lower value 0.986 | locus YCL011C, strain gbp2, stronger effect = lower value 0.991 | locus YCL016C, strain dcc1, stronger effect = lower value 0.935 | locus YCL029C, strain bik1, stronger effect = lower value 0.97 | locus YCL061C, strain MRC1, stronger effect = lower value 0.987 | locus YCL069W, strain vba3, stronger effect = lower value 0.993 | locus YCR088W, strain abp1, stronger effect = lower value 0.976 | locus YDL005C, strain med2, stronger effect = lower value 0.998 | locus YDL035C, strain GPR1, stronger effect = lower value 0.913 | locus YDL040C, strain nat1, stronger effect = lower value 1 | locus YDL074C, strain BRE1, stronger effect = lower value 0.885 | locus YDL101C, strain DUN1, stronger effect = lower value 0.95 | locus YDL185W, strain tfp1, stronger effect = lower value 0.993 | locus YDL192W, strain arf1, stronger effect = lower value 0.99 | locus YDR001C, strain nth1, stronger effect = lower value 1 | locus YDR069C, strain doa4, stronger effect = lower value 0.928 | locus YDR101C, strain arx1, stronger effect = lower value 0.92 | locus YDR137W, strain rgp1, stronger effect = lower value 0.901 | locus YDR150W, strain NUM1, stronger effect = lower value 1.01 | locus YDR159W, strain sac3, stronger effect = lower value 1.01 | locus YDR195W, strain ref2 1.14 | locus YDR297W, strain sur2, stronger effect = lower value 0.992 | locus YDR318W, strain mcm21, stronger effect = lower value 0.919 | locus YDR334W, strain swr1, stronger effect = lower value 1.01 | locus YDR335W, strain msn5, stronger effect = lower value 0.975 | locus YDR388W, stronger effect = lower value 0.982 | locus YEL003W, strain gim4, stronger effect = lower value 0.916 | locus YEL037C, strain rad23, stronger effect = lower value 0.986 | locus YEL061C, strain CIN8 (second series), stronger effect = lower value 1 | locus YEL061C, strain CIN8, stronger effect = lower value 0.999 | locus YER015W, strain faa2, stronger effect = lower value 0.986 | locus YER016W, strain bim1, stronger effect = lower value 0.932 | locus YER110C, stronger effect = lower value 0.979 | locus YER111C, strain swi4, stronger effect = lower value 1.01 | locus YER155C, strain BEM2, stronger effect = lower value 0.996 | locus YER167W, strain BCK2, stronger effect = lower value 0.978 | locus YFR010W, strain ubp6, stronger effect = lower value 0.919 | locus YGL078C, strain dbp3, stronger effect = lower value 0.955 | locus YGL167C, strain pmr1, stronger effect = lower value 1 | locus YGL173C, strain kem1, stronger effect = lower value 0.982 | locus YGL227W, strain vid30, stronger effect = lower value 1 | locus YGL240W, strain doc1, stronger effect = lower value 0.935 | locus YGL248W, strain PDE1, stronger effect = lower value 0.944 | locus YGL253W, strain hxk2, stronger effect = lower value 0.934 | locus YGR135W, strain pre9, stronger effect = lower value 0.936 | locus YGR252W, strain gcn5, stronger effect = lower value 0.808 | locus YHR013C, strain ard1, stronger effect = lower value 1.01 | locus YHR027C, strain rpn1, stronger effect = lower value 0.967 | locus YHR030C, strain SLT2, stronger effect = lower value 1 and 0.876 | locus YHR079C, strain IRE1 (second series), stronger effect = lower value 0.937 | locus YHR079C, strain IRE1, stronger effect = lower value 0.88 | locus YHR094C, strain hxt1, stronger effect = lower value 0.999 | locus YHR129C, strain ARP1, stronger effect = lower value 0.992 | locus YHR142W, strain chs7, stronger effect = lower value 0.967 | locus YHR200W, strain rpn10, stronger effect = lower value 0.995 | locus YIL066C, strain RNR3, stronger effect = lower value 0.997 | locus YIL073C, strain SPO22, stronger effect = lower value 0.761 | locus YIL125W, strain kgd1, stronger effect = lower value 0.974 | locus YIR030C, strain dcg1, stronger effect = lower value 0.967 | locus YJL092W, strain hpr5, stronger effect = lower value 0.937 | locus YJL095W, strain BCK1 (second series), stronger effect = lower value 1.02 | locus YJL115W, strain asf1, stronger effect = lower value 0.982 | locus YJL129C, strain trk1, stronger effect = lower value 1.09 | locus YJL134W, strain LCB3, stronger effect = lower value 0.998 | locus YJL154C, strain vps35, stronger effect = lower value 0.993 | locus YJL164C, strain tpk1, stronger effect = lower value 0.962 | locus YJL166W, strain qcr8, stronger effect = lower value 0.985 | locus YJL168C, strain set2, stronger effect = lower value 0.999 | locus YJL187C, strain SWE1 (second series), stronger effect = lower value 0.971 | locus YJL187C, strain SWE1, stronger effect = lower value 1 | locus YJR066W, strain TOR1, stronger effect = lower value 0.826
0.883 (inactive) and 0.85 (active): locus YJL095W, strain BCK1, stronger effect = lower value
